Results filed as inconclusive are left out. The source made the active and inactive calls. Unless noted, the call rests on the fitted dose curve.
What was measured:
[1] = qHTS for Inhibitors of the Functional Ribonucleoprotein Complex (vRNP) of Lassa (LASV) Arenavirus: LASV Primary Screen - GLuc reporter signal (AID 1347082; calls by dose curve; tested in HEK293 reporter line; further: nearly all actives have a fitted effect of over 60% in size; further: potency means the concentration at half of the fitted maximal effect)
[2] = qHTS for Inhibitors of the Functional Ribonucleoprotein Complex (vRNP) of Lymphocytic Choriomeningitis Arenaviruses (LCMV): Viability assay - alamar blue signal for LCMV Primary Screen (AID 1347085; calls by dose curve; tested in HEK293 reporter line; further: nearly all actives have a fitted effect of over 80% in size; further: potency means the concentration at half of the fitted maximal effect)
[3] = target: Nucleoprotein (Lymphocytic choriomeningitis virus (strain Armstrong)) (UniProt P09992); experiment: qHTS for Inhibitors of the Functional Ribonucleoprotein Complex (vRNP) of Lymphocytic Choriomeningitis Arenaviruses (LCMV): LCMV Primary Screen - GLuc reporter signal (AID 1347086); further: nearly all actives have a fitted effect of over 70% in size; further: potency means the concentration at half of the fitted maximal effect
Nucleoprotein (Lymphocytic choriomeningitis virus (strain Armstrong)), sequence (P09992 whole entry, looked up): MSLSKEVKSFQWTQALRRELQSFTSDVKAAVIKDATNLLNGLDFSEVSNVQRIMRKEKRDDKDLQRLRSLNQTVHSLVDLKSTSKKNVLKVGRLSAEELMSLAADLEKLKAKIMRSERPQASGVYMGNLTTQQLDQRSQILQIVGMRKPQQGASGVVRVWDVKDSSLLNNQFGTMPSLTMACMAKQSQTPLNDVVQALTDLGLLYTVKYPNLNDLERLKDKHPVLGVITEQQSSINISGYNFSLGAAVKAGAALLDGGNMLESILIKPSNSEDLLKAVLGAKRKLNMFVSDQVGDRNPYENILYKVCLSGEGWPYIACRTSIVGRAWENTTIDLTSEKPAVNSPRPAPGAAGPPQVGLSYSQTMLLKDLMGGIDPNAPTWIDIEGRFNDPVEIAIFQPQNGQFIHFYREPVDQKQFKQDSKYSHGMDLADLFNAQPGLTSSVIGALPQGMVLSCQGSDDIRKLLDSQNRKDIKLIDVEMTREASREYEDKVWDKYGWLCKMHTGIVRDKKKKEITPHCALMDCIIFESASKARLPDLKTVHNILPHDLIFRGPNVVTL

[4] = qHTS for Inhibitors of the Functional Ribonucleoprotein Complex (vRNP) of Lassa (LASV) Arenavirus: Viability assay - alamar blue signal for LASV Primary Screen (AID 1347083; calls by dose curve; tested in HEK293 reporter line; further: nearly all actives have a fitted effect of over 80% in size; further: potency means the concentration at half of the fitted maximal effect)
[5] = Primary qHTS to identify inhibitors of SARS-CoV-2 cell entry (AID 1645846); settings: activity change, negative = inhibition: at 57.1 µM (top of the series) unless noted; further: potency means the concentration at half of the fitted maximal effect; nearly all actives have a fitted effect of over 45% in size
Procedure, shortened: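 Using luciferase-reporting pseudoviruses carrying Wuhan-Hu-1 spike, the screen tracks entry into stably ACE2-expressing cells over 48 hr. Activity is expressed relative to spike particles versus particles lacking any fusion protein.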

[6] = target: Estrogen receptor (Homo sapiens) (UniProt P03372); experiment: qHTS assay for small molecule antagonists of estrogen receptor alpha signaling (AID 588513; active means well fitted curve in the direction sought with a large enough effect in the signal ratio, with a control signal flat, not every such curve was filed as active; the % refers to the signal ratio; further: on the % scale 0 is the no-effect control and ±100 the full control effect)
Procedure, shortened: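 Antagonist-mode qHTS in ER-alpha-UAS-bla HEK 293 cells: compound titration, 0.5nM estradiol for 18 h, CCF4 fluorescence, Hill-derived IC50.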

[7] = target: Androgen receptor (Homo sapiens) (UniProt P10275); experiment: qHTS assay for small molecule agonists of androgen receptor signaling (AID 588515; active means well fitted curve in the direction sought with a large enough effect in the signal ratio, with a control signal flat; the % refers to the signal ratio; further: on the % scale 0 is the no-effect control and ±100 the full control effect); settings: AR-UAS-bla HEK293, beta-lactamase ratio, agonist 16 h; stronger effect = higher value
Androgen receptor (Homo sapiens), sequence (P10275 whole entry, looked up): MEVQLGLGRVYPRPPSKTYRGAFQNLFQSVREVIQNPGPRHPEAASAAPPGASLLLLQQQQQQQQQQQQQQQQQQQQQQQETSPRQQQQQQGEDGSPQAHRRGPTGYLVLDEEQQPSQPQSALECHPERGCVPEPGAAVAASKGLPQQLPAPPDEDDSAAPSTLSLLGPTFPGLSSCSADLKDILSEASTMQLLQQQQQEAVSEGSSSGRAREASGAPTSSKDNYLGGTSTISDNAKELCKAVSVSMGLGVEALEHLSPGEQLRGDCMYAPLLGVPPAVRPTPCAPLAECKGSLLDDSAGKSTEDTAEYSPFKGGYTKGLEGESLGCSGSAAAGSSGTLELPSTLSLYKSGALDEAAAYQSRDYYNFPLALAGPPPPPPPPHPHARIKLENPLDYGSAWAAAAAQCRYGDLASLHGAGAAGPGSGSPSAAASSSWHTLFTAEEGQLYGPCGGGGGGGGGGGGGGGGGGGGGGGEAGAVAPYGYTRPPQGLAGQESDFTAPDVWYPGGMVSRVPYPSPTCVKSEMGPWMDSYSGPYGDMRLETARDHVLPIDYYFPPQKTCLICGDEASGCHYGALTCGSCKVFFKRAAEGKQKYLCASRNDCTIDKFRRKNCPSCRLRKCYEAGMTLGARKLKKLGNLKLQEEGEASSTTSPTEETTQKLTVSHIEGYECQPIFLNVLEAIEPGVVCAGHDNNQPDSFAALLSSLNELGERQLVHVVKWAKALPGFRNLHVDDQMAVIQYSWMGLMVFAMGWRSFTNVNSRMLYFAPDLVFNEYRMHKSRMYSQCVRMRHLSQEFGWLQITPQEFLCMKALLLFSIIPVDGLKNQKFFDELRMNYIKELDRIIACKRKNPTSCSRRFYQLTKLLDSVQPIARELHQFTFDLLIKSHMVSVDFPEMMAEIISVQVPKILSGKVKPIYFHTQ
Procedure, shortened: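 Stimulation of an AR-responsive β-lactamase reporter in GripTite HEK293 cells was measured after 16 h compound exposure at 37 °C, via CCF4 fluorescence after 2 h RT. EC50 from Hill fits, normalized to R1881 at 30 nM.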

[8] = target: Androgen receptor (Homo sapiens) (UniProt P10275); experiment: qHTS assay for small molecule antagonists of androgen receptor signaling (AID 588516; active means well fitted curve in the direction sought with a large enough effect in the signal ratio, with a control signal flat, not every such curve was filed as active; the % refers to the signal ratio; further: on the % scale 0 is the no-effect control and ±100 the full control effect)
Procedure, shortened: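 Compounds tested in titration against 10 nM R1881 in AR-responsive bla reporter HEK 293 cells; CCF4 fluorescence (460/530 nm) after 16 h exposure gave IC50 and efficacy.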

[9] = target: Bile acid receptor (Homo sapiens) (UniProt Q96RI1); experiment: qHTS assay for small molecule antagonists of farnesoid X receptor signaling (AID 588526); further: on the % scale 0 is the no-effect control and ±100 the full control effect
Bile acid receptor (Homo sapiens), sequence (Q96RI1 whole entry, looked up): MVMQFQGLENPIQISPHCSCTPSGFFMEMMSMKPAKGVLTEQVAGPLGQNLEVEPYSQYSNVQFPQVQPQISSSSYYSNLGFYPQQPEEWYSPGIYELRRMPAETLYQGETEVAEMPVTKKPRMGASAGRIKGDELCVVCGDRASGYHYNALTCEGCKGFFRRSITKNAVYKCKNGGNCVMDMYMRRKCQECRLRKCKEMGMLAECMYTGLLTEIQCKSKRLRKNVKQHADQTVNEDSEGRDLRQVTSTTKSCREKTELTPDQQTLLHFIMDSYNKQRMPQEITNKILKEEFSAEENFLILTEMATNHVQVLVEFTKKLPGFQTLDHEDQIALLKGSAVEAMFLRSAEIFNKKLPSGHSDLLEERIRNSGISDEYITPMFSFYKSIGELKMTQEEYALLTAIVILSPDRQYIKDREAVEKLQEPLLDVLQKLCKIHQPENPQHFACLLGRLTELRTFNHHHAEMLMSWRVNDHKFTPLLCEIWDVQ
Procedure, shortened: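 Concentration-response titrations were fitted to the Hill equation for half-maximal inhibition and maximal response, with data normalised to 50 uM chenodeoxycholic acid and DMSO control wells. Cells: FXR-UAS-bla HEK293T, dialyzed FBS.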

[10] = target: Bile acid receptor (Homo sapiens) (UniProt Q96RI1); experiment: qHTS assay for small molecule agonists of farnesoid X receptor signaling (AID 588527); settings: HEK293T FXR-UAS-bla, beta-lactamase ratio, 16 h; activation: stronger effect = higher value;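 further: 0% = vehicle basal and 100% = reference agonist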
Procedure, shortened: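 Quantitative HTS used FXR-UAS-bla HEK293T cells with 16 h compound incubation at 37 C. EC50 values came from concentration-response curves normalized to chenodeoxycholic acid.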

[11] = target: Glucocorticoid receptor (Homo sapiens) (UniProt P04150); experiment: qHTS assay for small molecule agonists of glucocorticoid receptor signaling (AID 588532; active means well fitted curve in the direction sought with a large enough effect in the signal ratio, with a control signal flat; the % refers to the signal ratio;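 further: 100% = dexamethasone at 0.1 µM and 0% = DMSO only wells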); settings: HeLa MMTV-bla, beta-lactamase ratio, agonist, 18 h; stronger effect = higher value; percent of dexamethasone control, DMSO zero
Glucocorticoid receptor (Homo sapiens), sequence (P04150 whole entry, looked up): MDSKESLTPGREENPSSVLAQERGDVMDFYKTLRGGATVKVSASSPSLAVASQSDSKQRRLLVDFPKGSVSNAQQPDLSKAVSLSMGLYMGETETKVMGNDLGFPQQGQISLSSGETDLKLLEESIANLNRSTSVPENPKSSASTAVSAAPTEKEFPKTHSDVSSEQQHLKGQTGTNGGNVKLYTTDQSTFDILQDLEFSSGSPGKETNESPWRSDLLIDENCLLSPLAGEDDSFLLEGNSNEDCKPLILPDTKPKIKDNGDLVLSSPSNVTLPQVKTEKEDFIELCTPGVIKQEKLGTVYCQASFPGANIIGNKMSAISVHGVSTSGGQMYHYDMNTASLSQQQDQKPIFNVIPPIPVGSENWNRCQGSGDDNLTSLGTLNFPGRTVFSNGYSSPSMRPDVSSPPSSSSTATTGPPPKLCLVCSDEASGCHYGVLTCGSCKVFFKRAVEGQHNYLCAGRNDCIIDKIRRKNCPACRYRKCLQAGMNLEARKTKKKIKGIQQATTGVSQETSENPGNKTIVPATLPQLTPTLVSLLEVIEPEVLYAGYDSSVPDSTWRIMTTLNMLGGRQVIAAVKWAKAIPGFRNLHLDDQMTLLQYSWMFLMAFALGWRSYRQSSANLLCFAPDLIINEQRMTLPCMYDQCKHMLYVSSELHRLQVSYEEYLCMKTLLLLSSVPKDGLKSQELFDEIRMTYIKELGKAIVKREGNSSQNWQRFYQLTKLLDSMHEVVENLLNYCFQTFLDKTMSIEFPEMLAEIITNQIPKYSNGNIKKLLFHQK
Procedure, shortened: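 Stimulation of a glucocorticoid response element-driven beta-lactamase gene was measured in HeLa cells. Responses were scaled between DMSO basal and 0.1 uM dexamethasone, then fitted for half-maximal stimulation.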

[12] = target: Glucocorticoid receptor (Homo sapiens) (UniProt P04150); experiment: qHTS assay for small molecule antagonists of glucocorticoid receptor signaling (AID 588533; active means well fitted inhibition curve with a large enough effect in the signal ratio, with a control signal flat, not every such curve was filed as active; the % refers to the signal ratio)
Procedure, shortened: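 Antagonist-mode qHTS: compound titrations added to GRE-bla HeLa cells, then dexamethasone 2 nM final; 18 h, 37 C. CCF4 FRET fluorescence normalized to dexamethasone and DMSO; IC50 from Hill fit.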

[13] = target: Peroxisome proliferator-activated receptor delta (Homo sapiens) (UniProt Q03181); experiment: qHTS assay for small molecule agonists of peroxisome proliferator-activated receptor delta signaling (AID 588534);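 further: 0% = DMSO basal wells and 100% = positive control agonist at 10 µM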
Peroxisome proliferator-activated receptor delta (Homo sapiens), sequence (Q03181 whole entry, looked up): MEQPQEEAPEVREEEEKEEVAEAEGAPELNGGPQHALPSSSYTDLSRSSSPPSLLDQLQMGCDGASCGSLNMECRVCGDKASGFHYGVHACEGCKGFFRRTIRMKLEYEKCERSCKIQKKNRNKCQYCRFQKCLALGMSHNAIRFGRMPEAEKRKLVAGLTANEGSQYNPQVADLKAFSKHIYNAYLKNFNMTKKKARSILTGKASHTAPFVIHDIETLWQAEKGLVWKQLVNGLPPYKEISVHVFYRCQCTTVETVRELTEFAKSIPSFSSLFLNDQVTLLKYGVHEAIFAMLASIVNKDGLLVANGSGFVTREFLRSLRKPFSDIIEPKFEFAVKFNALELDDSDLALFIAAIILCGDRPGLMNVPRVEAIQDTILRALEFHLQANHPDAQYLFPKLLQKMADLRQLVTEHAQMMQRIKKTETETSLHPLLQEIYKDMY
Procedure, shortened: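 Agonist-mode qHTS; reporter cells, 5 hrs 37 C pre-incubation; compound titration, 18 hrs 37 C; CCF4 dye, 2 hrs RT; fluorescence read. EC50/efficacy via Hill fit.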

[14] = qHTS assay for small molecule antagonists of peroxisome proliferator-activated receptor delta signaling (AID 588535; active means well fitted inhibition curve with a large enough effect in the signal ratio, with a control signal flat, not every such curve was filed as active; the % refers to the signal ratio;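 on max response: cells co-treated with a PPAR-delta agonist as stimulator during compound exposure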); settings: HEK293T PPARd-UAS-bla, beta-lactamase FRET ratio, 18 h; 460 nm channel
Procedure, shortened: (§1)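 Inhibition of PPAR-delta response element-driven beta-lactamase expression is measured in HEK293T cells exposed to a compound titration series for 18 hrs at 37 C. Half-maximal inhibition comes from Hill equation fitting.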

[15] = target: Peroxisome proliferator-activated receptor delta (Homo sapiens) (UniProt Q03181); experiment: as above
Procedure, shortened: as §1

[16] = target: Peroxisome proliferator-activated receptor gamma (Homo sapiens) (UniProt P37231); experiment: qHTS assay for small molecule agonists of peroxisome proliferator-activated receptor gamma signaling (AID 588536; active means well fitted curve in the direction sought with a large enough effect in the signal ratio, with a control signal flat, not every such curve was filed as active; the % refers to the signal ratio;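 further: 0% = DMSO basal wells and 100% = rosiglitazone at 2 µM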)
Peroxisome proliferator-activated receptor gamma (Homo sapiens), sequence (P37231 whole entry, looked up): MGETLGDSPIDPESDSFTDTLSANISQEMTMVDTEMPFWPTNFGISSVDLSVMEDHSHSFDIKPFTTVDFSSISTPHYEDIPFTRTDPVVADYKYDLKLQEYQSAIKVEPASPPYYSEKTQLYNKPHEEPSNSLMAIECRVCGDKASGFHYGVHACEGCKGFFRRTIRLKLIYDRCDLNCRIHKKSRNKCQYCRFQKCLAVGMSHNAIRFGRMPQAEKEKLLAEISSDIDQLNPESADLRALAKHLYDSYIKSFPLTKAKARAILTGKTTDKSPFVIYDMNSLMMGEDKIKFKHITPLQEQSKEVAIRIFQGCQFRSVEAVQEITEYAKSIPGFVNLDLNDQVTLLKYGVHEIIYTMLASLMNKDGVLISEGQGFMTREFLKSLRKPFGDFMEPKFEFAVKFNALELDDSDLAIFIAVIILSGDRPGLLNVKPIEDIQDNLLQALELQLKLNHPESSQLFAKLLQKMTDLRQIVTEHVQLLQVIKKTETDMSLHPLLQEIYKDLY
Procedure, shortened: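 Using GeneBLAzer HEK293 cells, response was quantified by CCF4 fluorescence and normalized between basal DMSO (0%) and rosiglitazone 2 uM (100%); curves yielded half-maximal stimulation concentration and efficacy.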

[17] = target: Peroxisome proliferator-activated receptor gamma (Homo sapiens) (UniProt P37231); experiment: qHTS assay for small molecule antagonists of peroxisome proliferator-activated receptor gamma signaling (AID 588537; active means well fitted inhibition curve with a large enough effect in the signal ratio, with a control signal flat, not every such curve was filed as active; the % refers to the signal ratio;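 further: reporter cells co-stimulated with 50 nM rosiglitazone agonist during compound treatment; % of control where 0% means no effect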)
Procedure, shortened: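 Compounds are tested as concentration series for inhibition of rosiglitazone-driven (50 nM) reporter expression in GeneBLAzer PPAR-gamma-UAS-bla HEK293 cells. After 16 h at 37 C, CCF4 substrate is added for 2 h at room temperature and blue/green fluorescence is measured.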

[18] = qHTS assay for small molecule agonists of retinoid X receptor alpha signaling (AID 588544); settings: HEK293T RXRa-UAS-bla, beta-lactamase reporter, 18 h; 530 nm emission;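 on activation: 0% = DMSO basal wells and 100% = reference agonist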
[19] = target: Retinoic acid receptor RXR-alpha (Homo sapiens) (UniProt P19793); experiment: as above
Retinoic acid receptor RXR-alpha (Homo sapiens), sequence (P19793 whole entry, looked up): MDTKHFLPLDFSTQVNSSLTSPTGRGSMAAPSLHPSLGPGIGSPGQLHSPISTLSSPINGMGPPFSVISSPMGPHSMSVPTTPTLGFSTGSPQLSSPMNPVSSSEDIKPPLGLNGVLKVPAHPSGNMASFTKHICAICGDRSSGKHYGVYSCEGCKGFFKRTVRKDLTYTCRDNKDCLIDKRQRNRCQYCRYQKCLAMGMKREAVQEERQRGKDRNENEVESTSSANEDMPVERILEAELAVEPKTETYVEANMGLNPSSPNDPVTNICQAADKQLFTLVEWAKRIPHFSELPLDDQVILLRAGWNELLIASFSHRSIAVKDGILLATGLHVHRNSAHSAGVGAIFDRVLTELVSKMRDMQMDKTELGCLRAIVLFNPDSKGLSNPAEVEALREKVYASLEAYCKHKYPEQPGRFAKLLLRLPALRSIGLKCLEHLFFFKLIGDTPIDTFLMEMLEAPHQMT

[20] = target: Thyroid hormone receptor beta (Homo sapiens) (UniProt P10828); experiment: qHTS assay for small molecule agonists of thyroid hormone receptor beta signaling (AID 588545)
Thyroid hormone receptor beta (Homo sapiens), sequence (P10828 whole entry, looked up): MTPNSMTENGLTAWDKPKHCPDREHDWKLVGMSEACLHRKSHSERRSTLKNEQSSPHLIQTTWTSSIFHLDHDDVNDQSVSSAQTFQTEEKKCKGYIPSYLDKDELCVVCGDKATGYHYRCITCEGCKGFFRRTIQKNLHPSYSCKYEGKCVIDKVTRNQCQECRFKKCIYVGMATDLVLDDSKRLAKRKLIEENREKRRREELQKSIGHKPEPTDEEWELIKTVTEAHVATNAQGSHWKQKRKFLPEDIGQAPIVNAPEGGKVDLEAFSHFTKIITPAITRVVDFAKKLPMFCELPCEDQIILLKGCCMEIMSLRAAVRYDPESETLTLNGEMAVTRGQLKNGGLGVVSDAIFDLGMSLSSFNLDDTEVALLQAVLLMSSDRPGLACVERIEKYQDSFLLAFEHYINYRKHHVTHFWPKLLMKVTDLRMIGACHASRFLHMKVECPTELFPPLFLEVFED
Procedure, shortened: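 Cells (2500/well) were seeded, incubated 4 hrs at 37 C, dosed with a compound series, incubated 18 hrs, loaded with CCF4 dye for 2 hrs at RT, then read for fluorescence. Data were scaled between DMSO (0%) and 10 nM T3 (100%).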

[21] = qHTS assay for small molecule antagonists of retinoid X receptor alpha signaling (AID 588546; active means well fitted inhibition curve with a large enough effect in the signal ratio, with a control signal flat, not every such curve was filed as active; the % refers to the signal ratio); settings: HEK293T RXRa-UAS-bla, beta-lactamase ratio, antagonist mode; measured here: W530 green channel, cytotoxicity proxy
Procedure, shortened: (§2)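 Beta-lactamase reporter inhibition, read as CCF4 fluorescence ratio (ex 405, em 460/530 nm) after 2 h at RT. HEK293T UAS-bla cells, 2500/well, were stimulated with 9-cis-RA at 500 or 100 nM final alongside test compound for 18 h at 37 C.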

[22] = target: Retinoic acid receptor RXR-alpha (Homo sapiens) (UniProt P19793); experiment: as above; settings: HEK293T RXRa-UAS-bla, beta-lactamase ratio, antagonist mode
Procedure, shortened: as §2

[23] = target: Thyroid hormone receptor beta (Homo sapiens) (UniProt P10828); experiment: qHTS assay for small molecule antagonists of thyroid hormone receptor beta signaling (AID 588547; active means well fitted inhibition curve with a large enough effect in the signal ratio, with a control signal flat, not every such curve was filed as active; the % refers to the signal ratio); settings: TR-UAS-bla HEK293, beta-lactamase ratio, antagonist mode, 18 h
Procedure, shortened: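 TR-UAS-bla GripTite HEK293 cells in 2% charcoal/dextran FBS medium were preincubated 4 h at 37 C, given compound (0.59 nM to 92 uM) plus 0.4 nM T3 (final) for 18 h, then CCF4 for 2 h at RT; Hill fit gave IC50.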

[24] = qHTS assay for small molecule agonists of the antioxidant response element (ARE) signaling pathway (AID 651741; active means well fitted activation curve with a large enough effect in the signal ratio; the % refers to the signal ratio; further: % of control where 0% means no effect)
Procedure, shortened: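 Reporter: beta-lactamase under ARE, stably in HepG2. Exposure: 16 h, 37 C, compounds delivered in DMSO by pin tool after 5 h cell preincubation. Readout: FRET substrate fluorescence after 2 h at RT.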

[25] = qHTS assay for small molecule activators of the nuclear factor-kappa B (NF-kB) signaling pathway (AID 651749; active means well fitted activation curve with a large enough effect in the signal ratio; the % refers to the signal ratio; further: % of control where 0% means no effect); settings: NF-kB-bla ME-180 cells, beta-lactamase FRET ratio, 16 h; activation: stronger effect = higher value
Procedure, shortened: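 Human ME-180 cervical cells with an NF-kB-bla construct; compounds added via 23 nL pin transfer, DMSO as vehicle; incubation 16 hr. Reporter activity measured by FRET disruption.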

[26] = target: Peroxisome proliferator-activated receptor alpha (Homo sapiens) (UniProt Q07869); experiment: qHTS assay for small molecule agonists of the peroxisome proliferator-activated receptor alpha (PPARalpha) signaling pathway (AID 651778; active means well fitted curve in the direction sought with a large enough effect; an effect the other way counts as inactive or inconclusive; further: % of control where 0% means no effect); settings: PathHunter PPARalpha complementation, chemiluminescence, 6 h; stronger effect = higher value
Procedure, shortened: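 Cells plated at 2,000/well and held overnight at 37 C, 5% CO2, then compound added by pin tool for 6 hr; after PathHunter detection reagent and 60 min at room temperature, chemiluminescence from enzyme complementation was read.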

[27] = qHTS assay for small molecule agonists of the antioxidant response element (ARE) signaling pathway measured by Nrf2-dependant transcriptional activity (AID 720636; active means well fitted curve in the direction sought with a large enough effect in the repeat runs; an effect the other way counts as inactive or inconclusive; further: % of control where 0% means no effect)
Procedure, shortened: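 ARE-luc HepG2 cells carrying an Nrf2-responsive luciferase reporter were plated in medium with 1% dialyzed FBS, left 6 hr at 37 C to attach, then exposed to compound for 16 hr. Luciferase luminescence was read after ONE-Glo addition.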

[28] = qHTS assay for small molecule agonists of the antioxidant response element (ARE) signaling pathway measured by Nrf2-dependant transcriptional activity - cell viability counter screen (AID 720653; active means well fitted curve in the direction sought with a large enough effect in the repeat runs; an effect the other way counts as inactive or inconclusive; further: on the % scale 0 is the no-effect control and ±100 the full control effect); settings: ARE-bla HepG2 viability, CellTiter-Glo ATP luminescence, 16 h; max response: stronger effect = lower value
Procedure, shortened: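 ARE-bla HepG2 cells (2,000/well) rested 5 hrs at 37C/5% CO2, then exposed to compounds in DMSO for 16 hrs. Viability was read in the same wells as intracellular ATP by luminescence, 30 min at room temperature after reagent addition.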

[29] = qHTS assay for cell viability of HEK293 cells (AID 743288; active means well fitted curve in the direction sought with a large enough effect; an effect the other way counts as inactive or inconclusive; further: on the % scale 0 is the no-effect control and ±100 the full control effect; nearly all actives have a fitted effect of over 50% in size); settings: ATP luminescence (CellTiter-Glo), 18 h; max response: stronger effect = lower value
Procedure, shortened: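 HEK293, 18 h, 37 C, ATP luminescence. Cells at 2,000/well were allowed at least 5 h to settle before dosing; CellTiter-Glo developed 30 min at RT.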

[30] = qHTS assay for cell viability of the p53RE-bla HCT-116 cell line (AID 743292; active means well fitted curve in the direction sought with a large enough effect; an effect the other way counts as inactive or inconclusive; further: on the % scale 0 is the no-effect control and ±100 the full control effect; nearly all actives have a fitted effect of over 55% in size)
Procedure, shortened: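 CellSensor p53RE-bla HCT-116 cells, 4,000/well, preincubated 5 h at 37 C, then exposed to compounds in DMSO for 16 h at 37 C. Viability read as CellTiter-Glo luminescence (intracellular ATP) after 30 min at room temperature.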

[31] = target: Nuclear receptor subfamily 1 group I member 2 (Rattus norvegicus) (UniProt Q9R1A7); experiment: qHTS assay for small molecule activators of the rat pregnane X receptor (rPXR) signaling pathway (AID 651751; call rule not given here; further: 0% is about no effect); settings: rPXR reporter cells, luciferase (One-Glo), 24 h
[32] = qHTS assay for small molecule activators of the human pregnane X receptor (PXR) signaling pathway (AID 720659; call rule not given here; further: 0% is about no effect)
[33] = Inducers of the Endoplasmic Reticulum Stress Response (ERSR) in human glioma: Validation (AID 504836; active means well fitted curve in the direction sought with a large enough effect; an effect the other way counts as inactive or inconclusive; further: 0% is about no effect)
Procedure, shortened: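 Stably transfected U87-MG human glioma cells carrying a GRP78-based luminescent sensor were seeded at 1000 cells/well, pin-dosed with compounds and incubated 16 h. Luciferase reagent was then added, and end-point luminescence was read after 10 min at room temperature.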

[34] = Cytotoxicity counterscreen for inhibitors of SARS-CoV-2 cell entry (AID 1645845); further: potency means the concentration at half of the fitted maximal effect; nearly all actives have a fitted effect of over 50% in size
Procedure, shortened: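 After a 15 min room-temperature ATPLite 1step step, luminescence reflected ATP remaining in HEK293-ACE2 cells exposed to compound for 1 h plus 48 h at 37 C, with percent activity set by cell and no-cell controls.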

C[C@@H]1C(=O)O[C@H]2[C@H](O)[C@@]34[C@H]5CC(C(C)(C)C)[C@]36[C@H](OC(=O)[C@H]6O)O[C@]4(C(=O)O5)[C@@]12O (stereo partly specified)
inactive: Potency [1] | Potency [2] | Potency [3]

CCc1ccc(OCc2ccccc2C(=O)Nc2ccc3nc(C)cc(N)c3c2)cc1
active: Potency [1] 12.2 µM | Potency [4] 21.7 µM | Potency [5] 10 µM

O=C(C=Cc1ccccc1O)c1ccccc1O
inactive: Potency [1] | Potency [2]

COc1cc2c(Nc3ccc(Cl)c(Cl)c3F)ncnc2cc1OCC1C[C@@H]2CN(C)C[C@H]2C1
active: Potency [1] 8.63 µM | Potency [2] 1.93 µM | Potency [3] 2.43 µM

Cc1nccc2c1[nH]c1ccc(Br)cc12
inactive: Potency [1] | Potency [2] | Potency [3]

CCCCOP(=O)(O)OCCCC
-2.61%: max response [21]
inactive: Potency [6] | activation [7] -1.97% | outcome [8] | Potency [9] | activation [10] 1.99% | activation [11] -1.37% | Potency [12] | Potency [13] | outcome [15] | outcome [16] | Potency [17] | outcome [19] | Potency [20] | max response [22] -17.7% | activity change % (negative = inhibition) [23] 3.56% | Potency [24] | activation [25] 1.33% | max response [26] -1.16% | Potency [27] | max response [28] -8.15% | max response [29] -9.76% | outcome [30] | Potency [1] | Potency [4] | max response [31] 5.92% | outcome [32]
-20.1%: max response [18]
24.1%: max response [14]

Cc1ccc([C@@H]2O[C@H](CO)[C@@H](O)[C@H](O)[C@@H]2O)cc1Cc1ccc(-c2ccc(F)cc2)s1
active: Potency [2] 34.3 µM
inactive: Potency [1]

Nc1nc(F)nc2c1ncn2[C@@H]1O[C@H](COP(=O)(O)O)[C@@H](O)[C@H]1O
inactive: Potency [1] | Potency [2] | Potency [3]

OC1c2ccccc2N=C2CCCN21 (stereo unspecified)
inactive: Potency [1] | Potency [2]

COc1cc2c(c(OC)c1OC)-c1ccc(OC)c(=O)cc1[C@@H](NC=O)CC2
inactive: Potency [2] | Potency [3]
active: Potency [1] 35.5 µM

CCc1ccc(/C=C2/SC(=S)NC2=O)cc1
active: Potency [34] 10 µM | Potency [5] 31.6 µM
inactive: outcome [33] | Potency [1] | Potency [4]

COc1cc2c(cc1OC)[C@@H]1Cc3ccc(OC)c(OC)c3CN1CC2
inactive: Potency [1] | Potency [2] | Potency [3]
